Data on 89 molecules can be found in PubChem BioAssay AID504660 (National Center for Advancing Translational Sciences (NCATS), 2011).

“And” between values parts separate entries of the source, which are not always exact repeats. Equal entries are not always repeated. The campaign covered roughly 360,000 compounds. About 3,700 (1%) were called active. For the sample, actives were picked, then their nearest neighbours and some compounds at random. A number with no mark means an inactive call. Cut-off read from the data, not from the text of the source: active = activation above about 30%; inactive = the rest.

Sequence of D(1A) dopamine receptor (Homo sapiens) (P21728 whole entry, looked up): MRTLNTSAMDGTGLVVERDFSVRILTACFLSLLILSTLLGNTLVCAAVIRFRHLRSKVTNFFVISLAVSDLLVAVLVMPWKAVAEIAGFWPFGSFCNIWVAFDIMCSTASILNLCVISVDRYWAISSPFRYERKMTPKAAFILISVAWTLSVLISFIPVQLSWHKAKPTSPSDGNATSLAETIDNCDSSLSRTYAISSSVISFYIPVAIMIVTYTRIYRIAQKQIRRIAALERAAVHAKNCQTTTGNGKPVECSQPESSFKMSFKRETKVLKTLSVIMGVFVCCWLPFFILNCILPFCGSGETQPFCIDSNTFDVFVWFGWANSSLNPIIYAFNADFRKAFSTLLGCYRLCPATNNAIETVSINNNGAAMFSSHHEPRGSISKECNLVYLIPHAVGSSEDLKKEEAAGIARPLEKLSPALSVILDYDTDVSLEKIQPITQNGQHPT

The target in the experiment is D(1A) dopamine receptor (Homo sapiens) (UniProt P21728). As to the kind of experiment: Allosteric Agonists of the Human D1 Dopamine Receptor: qHTS. Note: 0% is about no effect. The following applies: HEK293 T-REx D1 cells, calcium flux, agonist mode; at 2 µM; stronger effect = higher value. The method in brief:
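Agonism was scored from calcium flux recorded over 180 s (1 read/s) after pintool compound addition, following a 10-cycle baseline. Cells were inducible force-coupled HEK293 TREx D1, plated overnight at 30 C and loaded with no-wash calcium dye.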
(qHTS replaces the single test concentration by a dilution series.)
As to `Cc1cc(C(=O)Nc2cccc(C(F)(F)F)c2)c2c(C)nn(-c3cccc(F)c3)c2n1`, the activation is 19.5%.
Turning to `CCOC(=O)c1ccc(N2C(=O)c3n[nH]c(C)c3C2c2ccc(O)c(OC)c2)cc1` (centres undefined), the activation was 0.253%.
`CN(c1ccccc1)S(=O)(=O)c1cccc(C(=O)NNC(=O)c2ccncc2)c1`: the activation was 0.604%.
Take `COc1cc(/C=C2/SC(=S)N(Cc3ccccc3)C2=O)cc(OC)c1O`: the activation was 61.8% (active).
`Cc1nc(C(=O)NCc2ccccc2)sc1C1(C)CC(c2cccnc2)=NO1` (centres undefined): the activation was 41.4% (active).
`COc1ccc(CNC(=O)Cn2nnc(-c3ccc(S(C)(=O)=O)cc3)n2)cc1`: the activation was -0.202%.
In the case of `Cc1c(Cl)cccc1NC(=O)C(=O)NCCc1csc2nc(-c3ccccc3F)nn12`, the activation was 8.86%.
With `CSc1ncc(Cl)c(C(=O)Nc2ccc(S(=O)(=O)N3CCCC(C)C3)cc2)n1` (centres undefined) the figure was 3.25%; with `O=C(CCc1ccccc1)Nc1nn[nH]n1`, 3.14%; with `CC(=O)OC1=C(C(C)=O)N(Cc2ccccc2)S(=O)(=O)c2ccccc21`, -0.292%.
With `CCCCC(=O)OC1=CN(Cc2ccccc2)S(=O)(=O)c2ccccc21` the figure was 43.4% (active).
Turning to `Cc1ccc(Cl)cc1N1CCN(C(=O)c2cccn3c(=O)c4cc(Cl)ccc4nc23)CC1`, the activation is 2.28%.
As for `COc1ccc(C(=O)C2CCCN(Cc3cccn3-c3ccccn3)C2)c(C)c1` (centres undefined), the activation was 34% (active).
With `CC(C)c1ccc(OCC(O)CN2CCN(c3ccccn3)CC2)cc1` (centres undefined) the figure was 2.28%; with `Cc1cccc(OCC(O)Cn2c(=N)n(CCN3CCOCC3)c3ccccc32)c1` (centres undefined), 0.333%.
Under `CC(CCc1ccccc1)NC(=O)COC(=O)c1ccc(F)cc1` (centres undefined) stands 10.8%.
Under `COC(=O)c1cc(C(=O)CSc2nc(C)cc(C)n2)ccc1O` stands 257% (active); under `CC1=C(c2ccc(C)cc2)S(=O)(=O)NC1=NCCCN1CCN(c2cc(C)ccc2C)CC1`, 6.19%.
For the molecule `CCCC(=O)Nc1ccc2oc(-c3ccc(O)c(Br)c3)nc2c1`, the activation was 3.7%.
With `CC(C)(C)CC(C)(C)NCC(O)COCCOc1ccc(Br)cc1` (centres undefined) the figure was 171% (active).
In the case of `COc1ccccc1OCCC(=O)OCC(=O)NCc1ccccc1`, the activation was -0.432%.
As for `N=c1n(CCc2ccccc2)c2ccccc2n1Cc1ccccc1F`, the activation was 100% (active).
On to `O=C(CCN1C(=O)COc2ccccc21)NCCCN1CCN(c2ccc(F)cc2)CC1`, for which the activation is -0.0538%.
For the molecule `CCOc1cccc(C(=O)Nc2nnc(S(=O)(=O)N(C)c3ccc(C)cc3)s2)c1`, the activation is -0.514%.
With `Cc1cc2n(n1)C(c1cc(C(C)(C)C)c(O)cc1O)Nc1ccccc1-2` (centres undefined) the figure was 38.8% (active); with `CCc1ccccc1N1C(=O)CN(S(=O)(=O)CC)CC1(C)C(=O)NC1CCCCC1` (centres undefined), 0.155%.
With `CC(C)CCn1cnc2c1c(=O)n(CC(=O)NC(N)=O)c(=O)n2Cc1ccccc1` the figure was 1.24%; with `COc1ccc(-c2c(C)nn3c(N4CCC(C(=O)NCCC(C)C)CC4)cc(C)nc23)cc1OC`, 1.66%; with `Cc1cc(C)c2sc(NC(=O)c3ccc(S(=O)(=O)N4CCCC4)cc3)nc2c1`, -0.497%.
With `Cc1ccccc1NC(=S)NC(=O)Cc1ccc(Cl)cc1` the figure was 69.1% (active).
`COc1ccccc1C(=O)OCc1cc(=O)n2nc(-c3cccs3)sc2n1`: the activation is 0.554%.
Under `Cc1cc2c(s1)c1cnn(Cc3c(F)cccc3Cl)c(=O)c1n2C` stands 0.794%.
Under `CCc1ccc(NC(=O)C2CCCN2S(=O)(=O)c2ccc3nc(-c4ccccc4)[nH]c3c2)cc1` (centres undefined) stands 0.736%; under `Cc1oc(C)c2c(=O)cc(-c3ccc4c(c3)OCO4)cc(OC(=O)c3ccc(Cl)cc3)c12`, 5.82%; under `CCOCCCNC(=O)c1cn(CC)c2ccc(S(=O)(=O)N3CCc4ccccc4C3)cc2c1=O`, 0.286%.
With `CCCn1c2ccccc2c2cnn(CC(=O)NCCCN3CCCCC3CC)c(=O)c21` (centres undefined) the figure was 2.1% and -0.646%; with `Cc1ccc(-c2nn(-c3ccccc3)cc2/C=C2\SC(=S)N(CCCCCC(=O)O)C2=O)o1`, 44.7% (active).
With `O=C(Nc1nccs1)C1CCCN1S(=O)(=O)c1cccc2cccnc12` (centres undefined), the activation was 0.517%.
Under `CCOC(=O)c1c(NC(=O)/C(C#N)=C/c2ccccc2)sc2c1CCC2` stands 0.119%.
With `CCc1ccc(/C=N/NC(=O)c2nnn(-c3nonc3N)c2CN2CCc3ccccc32)cc1` the figure was -0.149%; with `Cc1cccc(NC(=O)N2CCN(C)c3ncccc32)c1C`, 33.9% (active); with `COCCNc1ncnc2c1c(-c1ccccc1)cn2-c1ccc(C)c(Cl)c1`, 2.02%.
With `COc1cccc(C(=O)NC2CCN(C#N)CC2)c1` the figure was 0.293%; with `O=C(COC(=O)Cc1ccccc1F)NCCc1ccccc1`, 2.43%.
`C/C(=C/c1ccccc1)C(=O)N1CCN(c2ccccc2)CC1`: the activation is 0.356%.
With `Cc1cccc(-n2c(SCC(N)=O)nc3c(oc4ccccc43)c2=O)c1` the figure was -1.27%.
`Cc1ccc2c(=O)c(C(=O)c3ccc(Cl)cc3)cn(CC(=O)NC3CCCCC3)c2n1`: the activation is 1.93%.
With `Cc1ccccc1Nc1c(-c2ccccc2)nc2ncccn12` the figure was -0.718%; with `CCOC(=O)N1CCc2c(sc3c2c(=O)n(-c2ccc(CC)cc2)c(=O)n3C)C1`, -0.644%.
With `COc1ccccc1CNS(=O)(=O)c1ccc2c(c1)NC(=O)CS2` the figure was 4.9%.
Turning to `CCc1ccc(NC(=O)c2cc(S(=O)(=O)N3CCCC(C)C3)cn2C)cc1` (centres undefined), the activation is 3.74%.
Consider `Cn1c(=O)c2c(n3c4ccccc4nc13)NC(=O)CC2c1cccc(Cl)c1` (centres undefined), for which the activation is 3.64%.
Under `CCc1ccc(-c2nn(-c3ccccc3C)cc2C(=O)N2CCN(C3CCS(=O)(=O)C3)CC2)cc1` (centres undefined) stands 1.59%; under `O=C(Nc1ccccc1)N1CCN(C2c3ccccc3-c3ccccc32)CC1`, 35.4% (active); under `CCOc1ccc(NC(=O)c2cn(C3CCCCC3)c(=O)c3c2c2ccccc2n3C)cc1`, 2.25%.
With `COc1ccc(NC(=O)CCN2CCN(CCO)CC2)cc1` the figure was 1.35%; with `COc1ccc(NC(=O)c2ccco2)cc1NC(=O)COc1ccc(C)c(C)c1`, -1.09%.
Consider `Cc1ccc(C)c(NC(=O)C2CCCN(S(=O)(=O)c3cn(C)cn3)C2)c1` (centres undefined), for which the activation is -0.383%.
Under `CCOc1ccc(NC(=O)CC2C(=O)N(c3cccc(OC)c3)C(=O)N2C2CCCCC2)cc1` (centres undefined) stands 2.76%; under `CC(Oc1ccc2ccccc2c1)C(=O)NNC(=S)NC(=O)c1ccco1` (centres undefined), 50.2% (active).
Regarding `CCc1nn(CC(=O)N2CCN(c3cccc(C(F)(F)F)c3)CC2)c(=O)c2cc3occc3n12`, the activation was -1.81%.
Regarding `CSc1nc(-c2ccc(F)cc2)nc2c1Cc1c(CO)cnc(C)c1O2`, the activation is 1.34%.
Under `Cc1onc(-c2ccccc2)c1C(=O)NNC(=S)NC(=O)c1ccc(F)cc1` stands 61.1% (active); under `Cc1cc(=O)c2cc(C(=O)Nc3cccc(C)c3C)ccc2[nH]1`, -0.195%; under `Cn1c(=O)c(=O)n(C)c2cc(NC(=O)c3ccccc3Br)ccc21`, 0.667%.
Regarding `CCOc1cc(/C=C(\C#N)C(=O)Nc2ccccc2C)ccc1OCc1cc(=O)n2nc(CC)sc2n1`, the activation was 5.19%.
In the case of `CCN(CC)c1ccc(NC(=O)CN2C(=O)c3cccnc3Oc3ccc(Cl)cc32)c(C)c1`, the activation is 1.12%.
For the molecule `Cc1ccc(NC(=O)COC(=O)CNC(=O)c2ccc(Cl)cc2Cl)cc1S(=O)(=O)N1CCOCC1`, the activation is 31.1% (active).
As to `CCOC(=O)c1ccc(NC(=O)C2CCN(S(=O)(=O)c3ccc4c(c3)CCCC(=O)N4)CC2)cc1`, the activation was -0.195%.
Take `CCN(C(=O)Cn1cc(S(=O)(=O)N2CCN(c3ccccc3F)CC2)c2ccccc2c1=O)c1ccc(C)c(C)c1`: the activation is 11.2%.
Under `CCOC(=O)C1CCN(S(=O)(=O)c2c(C)noc2C)CC1` stands 0.879%; under `CN1CCOc2cc(S(=O)(=O)N3CCN(S(=O)(=O)c4c(F)cccc4F)CC3)cnc21`, 1.83%.
Regarding `c1cnc(NC2C3CC4CC(C3)CC2C4)nc1` (centres undefined), the activation is 7%.
With `Cc1nc(-c2ccc(Cl)cc2)sc1C1(C)CC(c2ccccc2F)=NO1` (centres undefined) the figure was 6.23%; with `O=C(C[n+]1cc(Br)cc2ccccc21)c1ccc(F)cc1`, 39.6% (active).
With `CSc1ccc(C2c3c(oc4ccccc4c3=O)C(=O)N2CCCN2CCOCC2)cc1` (centres undefined) the figure was -1.33%; with `CC(C)(c1ccccc1)c1ccc(OCCN)cc1`, 63.3% (active).
For the molecule `Cc1ccc(NC(=O)CSc2nc3c(c(=O)[nH]2)CN(Cc2ccc4c(c2)OCO4)CC3)cc1C`, the activation is 2.15%.
With `COc1ccccc1-c1noc(CSc2nnc(-c3ccccc3)n2-c2ccc(C)c(C)c2)n1` the figure was 0.886%.
With `CCOc1ccc(CN2CCN(Cc3c[nH]c4ccccc34)CC2)cc1` the figure was 33.4% (active); with `Cc1ccc(C(=O)Nc2nc(-c3ccccc3)ns2)cc1`, -0.0471%; with `COC(=O)CNS(=O)(=O)c1ccc(Cc2ccc(S(=O)(=O)NCC(=O)OC)cc2)cc1`, 2.26%.
On to `COc1cccc(NC(=O)N2CCN(C(=O)c3nsc4ccccc34)CC2)c1`, for which the activation is 10.2%.
With `COc1ccc(S(=O)(=O)Nc2cccc3cccnc23)c(N)c1` the figure was 4.45%; with `CCOc1ccc(NC(=O)c2c(NC(=O)Cc3ccccc3)sc3c2CCC(C)C3)cc1` (centres undefined), -0.648%.
Regarding `Fc1cnc(N2CCOCC2)nc1NCc1ccccc1`, the activation was 1.23%.
As to `COc1ccc(Nc2cc(C(=O)NCCCN(C)c3ccccc3)c3ccccc3n2)c(OC)c1`, the activation is 1.01%.
With `CCn1cc(C(=O)OCC(=O)Nc2cc(C)cc(C)c2)c(=O)c2ccc(C)nc21` the figure was -2.27%.
For the molecule `CCCN(C(=O)Cn1cc(S(=O)(=O)N2CCN(c3ccccc3F)CC2)c2ccccc2c1=O)c1cccc(C)c1`, the activation is 5.13%.
